This note sets out measurements from publication PMC6925144, “A prospective compound screening contest identified broader inhibitors for Sirtuin 1” (Scientific Reports, 2019).

Molecules are shown by their SMILES. The full ranking holds about 3,200 compounds; the median of “TSA(without NAD+) / Primary screening (TSA) / delta Tm (K)” is about -0.07, and the highest 2% start at about 0.37. This is one part of a sample in which the highest values are shown more often than they occur.

The target of this assay is NAD-dependent deacetylase Sirtuin 1 (human, UniProt Q96EB6). The assay is described as follows: primary screen, delta tm. Conditions: 10 µM. On the set-up: single well (n = 1). Put shortly: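 Thermal shift of Sirtuin 1 measured without NAD+, compound at 10 µM (n = 1); value is ΔTm, with hits defined as ΔTm > 0.45 K or < −1.5 K. Hits retested at 5, 10, 20 µM (n = 4) and counterscreened on bovine carbonic anhydrase and ABL1 SH2 domain.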
Sequence of NAD-dependent deacetylase Sirtuin 1 (Q96EB6 2-747 limits assumed): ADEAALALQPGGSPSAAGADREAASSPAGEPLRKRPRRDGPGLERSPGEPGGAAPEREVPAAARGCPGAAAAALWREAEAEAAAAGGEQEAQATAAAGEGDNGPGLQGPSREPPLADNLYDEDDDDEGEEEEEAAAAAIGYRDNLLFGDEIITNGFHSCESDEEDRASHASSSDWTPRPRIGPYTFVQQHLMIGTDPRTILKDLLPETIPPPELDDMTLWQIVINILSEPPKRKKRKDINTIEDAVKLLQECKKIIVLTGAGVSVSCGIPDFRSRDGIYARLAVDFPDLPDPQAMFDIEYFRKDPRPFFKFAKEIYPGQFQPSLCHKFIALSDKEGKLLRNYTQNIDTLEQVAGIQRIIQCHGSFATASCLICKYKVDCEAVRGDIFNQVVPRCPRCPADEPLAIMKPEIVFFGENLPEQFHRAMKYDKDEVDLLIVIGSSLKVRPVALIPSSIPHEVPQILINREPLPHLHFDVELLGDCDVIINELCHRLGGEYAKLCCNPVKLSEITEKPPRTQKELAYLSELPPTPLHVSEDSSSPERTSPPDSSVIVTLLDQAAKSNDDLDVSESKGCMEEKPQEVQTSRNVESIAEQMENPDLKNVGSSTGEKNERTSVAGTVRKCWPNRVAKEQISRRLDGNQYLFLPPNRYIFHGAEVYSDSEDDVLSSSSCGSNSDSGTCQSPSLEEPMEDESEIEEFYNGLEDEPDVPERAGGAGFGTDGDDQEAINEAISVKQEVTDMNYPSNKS
For `O=C1NC(=S)NC(=O)C1=Cc1cn(-c2ccccc2)nc1-c1cc2ccccc2o1`, the “TSA(without NAD+) / Primary screening (TSA) / delta Tm (K)” value turned out to be 0.36 K.
As for `NC(=O)c1ccc(CN2CCSCC2)cc1`, the “TSA(without NAD+) / Primary screening (TSA) / delta Tm (K)” value is recorded as 0.06 K.
Next, `Cc1ccc(NC(=O)NCCc2cccc(O)c2)cc1NC(=O)NCCc1cccc(O)c1`: 0.38 K; `Cc1cc2ccccc2n1CC(=O)NCC(Cc1ccccc1)N(C)C` (stereo not shown): -0.12 K.
Under `Cc1[nH]c2ccccc2c1CC(=O)Nc1cccc(-c2noc(=O)[nH]2)c1` stands 0.07 K; under `N#Cc1c(Cn2nnc3ccccc3c2=O)cn2ccccc12`, 0.07 K; under `CC(=C/c1ccccc1)/C=N/NC(=O)c1cc(-c2ccc(C)cc2)n[nH]1`, 1.06 K.
Regarding `Cc1ccc([N+](=O)[O-])cc1S(=O)(=O)Nc1ccc(C(=O)OC(C)C(=O)NC23CC4CC(CC(C4)C2)C3)cc1` (stereo not shown), the “TSA(without NAD+) / Primary screening (TSA) / delta Tm (K)” value was determined as 0.86 K.
Next, `O=C(CCc1c[nH]c2ccccc12)NCCc1ccco1`: -0.05 K; `Cn1ncc2c(=O)n(CC(=O)N3CCCc4c(C(N)=O)cccc43)cnc21`: -0.18 K; `CC(C)Oc1ccc(C2C(C(=O)c3ccco3)=C(O)C(=O)N2CCCN2CCOCC2)cc1` (stereo not shown): -0.02 K.
Under `CC(NC(=O)CNC(=O)CNC(=O)c1cccs1)c1ccccn1` (stereo not shown) stands -0.23 K; under `CCOc1ccc(/C=C(/C#N)C(=O)c2c[nH]c3cc(F)ccc23)cc1`, 0.06 K.
Next, `Cc1ccc(N(C)S(=O)(=O)c2cccc(C(=O)Nc3ccncc3)c2)cc1`: -0.18 K; `COc1ccc(-c2nn(-c3ccccc3)cc2CN(CCCCCCN(Cc2cn(-c3ccccc3)nc2-c2ccc(OC)cc2)C(=O)CCC(=O)O)C(=O)CCC(=O)O)cc1`: 0.37 K.
As for `O=C(Nc1cccc(-c2nc(C3CC3)no2)c1)c1cccc(NC(=O)C2CCCCC2)c1`, the “TSA(without NAD+) / Primary screening (TSA) / delta Tm (K)” value is on record as 0.42 K.
Under `O=C1NC(=S)N/C1=C\c1cc(Br)ccc1O` stands -0.23 K; under `O=C1CCCN1Cc1ccc(-c2ccccc2CNC(=O)C23CC4CC(CC(C4)C2)C3)cc1`, -0.28 K.
In the case of `Cc1ccc(N(C)S(=O)(=O)c2cccc(C(=O)Nc3ccccc3Cl)c2)cc1`, the “TSA(without NAD+) / Primary screening (TSA) / delta Tm (K)” value is recorded as 0.07 K.
Take `O=c1c2ccccc2ncn1CC(O)c1ccccc1Cl` (stereo not shown): the “TSA(without NAD+) / Primary screening (TSA) / delta Tm (K)” value is on record as -0.17 K.
On to `CC(OC(=O)c1cccc(S(=O)(=O)Nc2ccc(F)cc2)c1)c1nc2ccccc2c(=O)[nH]1` (stereo not shown), for which the “TSA(without NAD+) / Primary screening (TSA) / delta Tm (K)” value is reported as 0.02 K.
Next, `CN(c1cccc(Cl)c1)S(=O)(=O)c1cccc(C(=O)Nc2ccc(C(N)=O)cc2)c1`: 0.08 K.
As for `NC(=O)c1ccc(C(=O)OCC(=O)c2cc3ccccc3o2)cc1`, the “TSA(without NAD+) / Primary screening (TSA) / delta Tm (K)” value came to -0.38 K.
In the case of `Cc1ccc(C23CC4CC(CC(C(=O)OCC(N)=O)(C4)C2)C3)cc1C`, the “TSA(without NAD+) / Primary screening (TSA) / delta Tm (K)” value amounted to -0.22 K.
Under `Cc1sc2nc(CN3CCCC3)nc(N3CCC(C(N)=O)CC3)c2c1C` stands -0.12 K; under `NC(=O)NCc1ccc(C(=O)Nc2nc(-c3c[nH]c(C(N)=O)c3)cs2)cc1`, -0.03 K; under `CC1Cc2ccccc2N1c1ncnc2ccsc12` (stereo not shown), 0.07 K.
With `NCCOCC(=O)O`, the “TSA(without NAD+) / Primary screening (TSA) / delta Tm (K)” value came out at -0.23 K.
As for `O=C(CCc1ccc2c(c1)OCO2)N1CCc2[nH]c3ccccc3c2C1`, the “TSA(without NAD+) / Primary screening (TSA) / delta Tm (K)” value is recorded as -0.15 K.
Under `CC(C#N)(NC(=O)CNc1cccnc1-c1ccccc1)C1CC1` (stereo not shown) stands 0.08 K; under `Cc1sc(NC(=O)C2CCN(c3ncc(C(F)(F)F)cc3Cl)CC2)c(C(N)=O)c1C`, 0.28 K.
Under `COc1ccc(/C=N/c2ccc(C(=O)O)cc2)cc1Br` stands 0.07 K; under `CC(C)(C)c1ccccc1NC(=O)c1ccc(S(=O)(=O)N2CCCC2)cc1`, -0.07 K; under `CCC(N)COC` (stereo not shown), -0.18 K.
Consider `Cc1cc(N(C)C)n2nc(C(F)(F)F)c(-c3ccccc3)c2n1`, for which the “TSA(without NAD+) / Primary screening (TSA) / delta Tm (K)” value was -0.18 K.
Next, `NC(=O)Cc1ccc(NC(=O)c2cc(Br)ccc2Cl)cc1`: -0.11 K.
Next, `CC(=O)Nc1ccc(CNCc2ccccc2CN2CCCC2)cc1`: -0.12 K.
On to `Cc1ccc(Nc2nnc(SCC(=O)NC(=O)NCc3ccco3)s2)cc1`, for which the “TSA(without NAD+) / Primary screening (TSA) / delta Tm (K)” value came to 0.07 K.
Under `O=C(C1=C(O)C(=O)N(CCCN2CCOCC2)C1c1ccco1)c1ccco1` (stereo not shown) stands -0.22 K.
Next, `COc1ccc(NC(=O)COc2ccc(C(=O)NCC34CC5CC(CC(C5)C3)C4)cc2OC)cc1`: -0.34 K; `Oc1cccc2c1Cc1c-2nc2ccc(Cl)cc2c1-c1ccccc1Cl`: 0.38 K.
On to `CN(c1ccccc1)S(=O)(=O)c1cccc(C(=O)Nc2sccc2C(N)=O)c1`, for which the “TSA(without NAD+) / Primary screening (TSA) / delta Tm (K)” value was 0.38 K.
Consider `CC1CCc2[nH]c3ccc(C(=O)Nc4cccc(S(=O)(=O)N(C)c5ccccc5)c4)cc3c2C1` (stereo not shown), for which the “TSA(without NAD+) / Primary screening (TSA) / delta Tm (K)” value was 0.42 K.
Next, `O=C1/C(=C/c2cccc(Br)c2)Oc2cc(O)ccc21`: 0.19 K; `CCc1c(C)c(C#N)c2nc3ccccc3n2c1S`: 0.39 K.
Next, `CC(=O)Nc1ccc(NC(=O)c2cccc(S(=O)(=O)N(C)c3ccc(C)cc3)c2)cc1`: -0.11 K.
With `CC(NC(=O)COC(=O)c1ccc2c(c1)S(=O)(=O)c1ccccc1C2=O)C12CC3CC(CC(C3)C1)C2` (stereo not shown), the “TSA(without NAD+) / Primary screening (TSA) / delta Tm (K)” value is 0.17 K.
Under `COc1ccc(C(=O)NCCc2ccc(-c3csc(C)n3)s2)cc1` stands 0.07 K; under `Cc1ccc(C(=O)Nc2nc3ccc(NS(=O)(=O)c4ccc5c(c4)CCC(=O)N5)cc3s2)s1`, 0.66 K; under `Cc1oc2cc(OC(C)C(=O)NCc3ccco3)ccc2c(=O)c1-c1c(F)cccc1Cl` (stereo not shown), -0.11 K.
Under `Cc1ccc(C2C(C(=O)c3cc4ccccc4o3)=C(O)C(=O)N2CCCN2CCOCC2)o1` (stereo not shown) stands 0.02 K; under `Cc1ccc(Nc2nc(CSc3nnc(NCc4ccco4)s3)cs2)cc1`, -0.17 K; under `COc1ccc(N(C)S(=O)(=O)c2cccc(C(=O)Nc3ccc4c(C)cc(=O)oc4c3)c2)cc1`, -0.13 K.
With `CC(CN1CCOCC1)NC(=O)C(Cc1ccccc1)n1cnnn1` (stereo not shown), the “TSA(without NAD+) / Primary screening (TSA) / delta Tm (K)” value is -0.23 K.
Under `Cc1ccc(N(C)S(=O)(=O)c2cccc(C(=O)Nc3ccc4c(c3)C(=O)N(C)C4=O)c2)cc1` stands 0.45 K.
